Our source for the inhibition values is PubChem BioAssay.

Each structure is given as a SMILES string. A number with no mark means an inactive call. No rule for the calls is given here.

The target of the test is Pantothenate synthetase (Mycobacterium tuberculosis (strain ATCC 25618 / H37Rv)) (UniProt P9WIL5). The test can be described thus: Coupled enzyme confirmation of inhibitors against recombinant Mtb PanC (AID 375).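 Also: 0% = full reaction with vehicle and 100% = no enzyme background.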 The note with it: coupled enzyme assay; at 10 µM, active compounds read high.
Sequence of Pantothenate synthetase (Mycobacterium tuberculosis (strain ATCC 25618 / H37Rv)) (P9WIL5 whole entry, looked up): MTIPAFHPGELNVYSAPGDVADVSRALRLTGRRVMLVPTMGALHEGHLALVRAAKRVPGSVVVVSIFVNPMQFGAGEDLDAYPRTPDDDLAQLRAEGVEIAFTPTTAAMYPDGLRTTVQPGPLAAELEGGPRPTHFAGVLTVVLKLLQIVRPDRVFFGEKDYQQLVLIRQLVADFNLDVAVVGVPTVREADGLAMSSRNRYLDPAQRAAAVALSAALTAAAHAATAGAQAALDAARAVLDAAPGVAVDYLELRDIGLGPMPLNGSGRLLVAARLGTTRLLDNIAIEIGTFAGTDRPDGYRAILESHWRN
With `O=C(c1ccc2nc(N3CCOCC3)sc2c1)N1CCCC1`, the inhibition (usually how much of the control response was suppressed) is 13%.

Consider `COC(=O)c1ccccc1NS(=O)(=O)c1ccc(F)cc1`, for which the inhibition was 0%. With `NC(=O)N1c2ccccc2C=Cc2ccccc21`, the inhibition was 0%.

In the case of `CC(=O)Nc1c(O)nc(SCC(=O)Nc2nnc(CC(C)C)s2)[nH]c1=O`, the inhibition was 9%.

In the case of `CCN(CC(=O)NCc1cccs1)C(=O)c1cc(S(=O)(=O)N2CCOCC2)ccc1C`, the inhibition is 0%. As to `CCCN(CCC)S(=O)(=O)c1ccc(C(=O)Nc2nnc(-c3cccc(OC)c3)o2)cc1`, the inhibition was 6%. Turning to `O=C(NCc1ccco1)C1CCN(C(=O)c2cc3sccc3n2Cc2ccc(F)cc2)CC1`, the inhibition is 5%. Regarding `Cc1ccc(CNC(=O)C2CCCN(S(=O)(=O)c3cnc[nH]3)C2)cc1` (stereo not given), the inhibition was 2%. `Cc1c(C(=O)O)sc2nc3n(c(=O)c12)CCC(C)CC3` (stereo not given): the inhibition is 2%.

For `CSc1n[nH]c(NCc2ccccc2)n1`, the inhibition is 6%. Take `OC(CN1CCOCC1)Cn1c(-c2cccc(Cl)c2)nc2ccccc21` (stereo not given): the inhibition was 4%. The figure for `CCCn1cc(SCC(=O)NCc2ccco2)c2ccccc21` is 3%; for `Cc1ccc(C2CC(c3cccc(Br)c3)Nc3nnnn32)cc1` (stereo not given) it is 1%; for `CC1(C2(O)CC(c3ccccc3)ON2)CCCCC1` (stereo not given) it is 2%.

Turning to `COc1ccc(NC(=O)N2CCC(c3nc(-c4cccs4)no3)CC2)cc1`, the inhibition was 0%. Take `COC(=O)Cc1c(C)nc2nc[nH]n2c1=O`: the inhibition was 0%. Consider `CCOc1ccc(N(C(C)=O)C2C=CS(=O)(=O)C2)cc1` (stereo not given), for which the inhibition was 0%. On to `COc1ccc(COC(=O)c2n[nH]c3ccccc23)cc1F`, for which the inhibition was 0%. In the case of `CCOc1ccc(S(=O)(=O)Nc2ccc(Cl)cn2)c(C)c1C`, the inhibition is 0%. Consider `O=C(CSc1nnc(-c2ccncc2)o1)Oc1ccccc1`, for which the inhibition was 0%. Regarding `Cc1cc(NC(=O)C23CCC(C)(c4nc5cc(Cl)c(Cl)cc5nc42)C3(C)C)no1` (stereo not given), the inhibition is 0%.

Take `O=C(CSc1nnc(CNC(=O)c2cccs2)o1)NC1CCCC1`: the inhibition is 0%. Take `Cn1cccc1Cc1nnc(SCC(=O)Nc2ccc(F)cc2)n1-c1ccc(F)cc1`: the inhibition was 4%. With `COc1ccc(NS(=O)(=O)c2c(C)[nH]c(=O)[nH]c2=O)c(OC)c1`, the inhibition was 0%. Regarding `CCOc1ccc(OCC)c(NS(=O)(=O)c2ccc3c(c2)n(C)c(=O)c(=O)n3C)c1`, the inhibition is 3%. Take `COc1ccc2cc(C(c3nnnn3C3CCCCC3)N3CCCCCC3)c3nnnn3c2c1` (stereo not given): the inhibition is 3%. With `CC1(C)Cc2c(sc3c2c(=N)n(Cc2ccco2)c(=O)n3Cc2ccccc2)CO1`, the inhibition was 0%. In the case of `CCC1Oc2ccc(C)cc2N(CC(=O)N(Cc2cccnc2)Cc2ccc(C)o2)C1=O` (stereo not given), the inhibition is 4%. The figure for `Cc1cc(C(=O)Cn2cncn2)c(C)n1CCc1ccc(F)cc1` is 1%; for `COC(=O)Cn1c2ccccc2c2nc(C)sc21` it is 0%; for `CCN1C(=O)c2ccccc2S(=O)(=O)c2ccc(C(=O)NCc3cccnc3)cc21` it is 0%. Regarding `CC1=C(C(=O)OC(C)C)C(c2ccccn2)n2ncnc2N1` (stereo not given), the inhibition was 0%. Turning to `CCOC(=O)N1CCN(C(=O)CSc2cc(C)nc3c(-c4ccccc4OC)c(C)nn23)CC1`, the inhibition was 0%. `Cc1ccc(/C=c2\s/c(=C(/C#N)C(=O)N3CCCC3)n(Cc3ccco3)c2=O)s1`: the inhibition is 0%.

With `CCOC(=O)C1CCN(C(=O)CN(Cc2ccccc2)S(C)(=O)=O)CC1`, the inhibition was 1%.

On to `CCn1c(SCC(=O)Nc2ccc3c(c2)OCO3)nc2c(c1=O)SC(C)C2` (stereo not given), for which the inhibition is 0%. Turning to `CC1(C)Cc2noc(N)c2C(C)(C)N1O`, the inhibition is 0%. In the case of `CCOc1ccc(CSC(CC(=O)O)C(=O)O)cc1` (stereo not given), the inhibition was 6%. As to `COc1cccc2c1C(=O)c1c(O)c3c(c(O)c1C2=O)C[C@@](O)(C(=O)CO)C[C@@H]3O[C@H]1C[C@H](N)[C@H](O)[C@H](C)O1`, the inhibition was 5%. Take `Cc1cccc(N=C2NC(=O)CS2)c1C`: the inhibition is 0%.
